This passage reports Potency and max response results from PubChem BioAssay (Tox21).

The nature of experiment [1]: qHTS RealTime-Glo MT Cell Viability Assay in HepG2 cells - 40 hour (AID 1224870). Further: nearly all actives have a fitted effect of over 50% in size. The method in brief: (§1)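 Real-time viability: cells seeded at 600 per well together with NanoLuc and cell-permeant prosubstrate, compounds added after 5 h incubation. Luminescence tracked at 0, 8, 16, 24, 32 and 40 h of exposure.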
Experiment [2] can be described thus: A CellTox Green Cytotoxicity Assay to monitor cytotoxicity in HEK293 cells - 40 hour (AID 1224871). Further: nearly all actives have a fitted effect of over 45% in size. Further: potency means the concentration at half of the fitted maximal effect. The method in brief:
(§2)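 Homogeneous no-lysis format: HEK293 cell suspension mixed with CellTox Green reagent, seeded, incubated 5 h at 37 C/5% CO2, then dosed by pintool with compound in DMSO.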

Experiment [3] in a line: qHTS RealTime-Glo MT Cell Viability Assay in HEK293 cells - 16 hour (AID 1224872). Further: nearly all actives have a fitted effect of over 50% in size. Further: potency means the concentration at half of the fitted maximal effect. The method in brief:
(§3)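 HEK293 cells were seeded at 600 cells/well together with NanoLuc luciferase and cell-permeant prosubstrate, preincubated 5 h at 37 C/5% CO2, then given compound in DMSO by pintool. Luminescence from viable-cell prosubstrate reduction was read repeatedly over 40 h.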

Experiment [4] is described as follows: qHTS RealTime-Glo MT Cell Viability Assay in HepG2 cells - 8 hour (AID 1224873). Further: nearly all actives have a fitted effect of over 55% in size. The method in brief:
as §1

Experiment [5] can be described thus: qHTS RealTime-Glo MT Cell Viability Assay in HEK293 cells - 40 hour (AID 1224874). Further: nearly all actives have a fitted effect of over 50% in size. Further: potency means the concentration at half of the fitted maximal effect. Particulars: RealTime-Glo luminescence; max response: stronger effect = lower value. The method in brief:
(§4)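 Measured as luminescence from the same continuously cultured HEK293 wells at successive time points (0, 8, 16, 24, 32, 40 h) after compound addition. Reagent present from seeding; dosing at 5 h; incubation 37 C.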

The nature of experiment [6]: A CellTox Green Cytotoxicity Assay to monitor cytotoxicity in HEK293 cells - 24 hour (AID 1224875). Further: series mostly up to about 77 µM; nearly all actives have a fitted effect of over 45% in size. The method in brief: as §2
Experiment [7] in a line: A CellTox Green Cytotoxicity Assay to monitor cytotoxicity in HepG2 cells - 16 hour (AID 1224876). Further: nearly all actives have a fitted effect of over 45% in size. Further: potency means the concentration at half of the fitted maximal effect. In short, it runs like this:
(§5)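 Fluorescent DNA-binding dye, 600 HepG2 cells/well, 5 h preincubation then compound in DMSO; same plates read at 0–40 h, 37 C.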

Experiment [8] in a line: qHTS RealTime-Glo MT Cell Viability Assay in HepG2 cells - 32 hour (AID 1224877). Further: nearly all actives have a fitted effect of over 55% in size. The method in brief:
(§6)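 HepG2 cells were seeded at 600 cells/well together with NanoLuc luciferase and a cell-permeant prosubstrate, preincubated 5 h at 37 C/5% CO2, then pin-dosed with compounds in DMSO. Nonlytic luminescence from viable cells was read at each time point.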

Experiment [9] can be described thus: A CellTox Green Cytotoxicity Assay to monitor cytotoxicity in HepG2 cells - 40 hour (AID 1224879). Further: nearly all actives have a fitted effect of over 40% in size. Further: potency means the concentration at half of the fitted maximal effect. The method in brief: as §5
Experiment [10] is described as follows: qHTS RealTime-Glo MT Cell Viability Assay in HEK293 cells - 0 hour (AID 1224880). Further: nearly all actives have a fitted effect of over 45% in size. Further: potency means the concentration at half of the fitted maximal effect. In short, it runs like this: as §4
Experiment [11] in a line: A CellTox Green Cytotoxicity Assay to monitor cytotoxicity in HEK293 cells - 32 hour (AID 1224881). Further: nearly all actives have a fitted effect of over 40% in size. The method in brief: as §2
The nature of experiment [12]: A CellTox Green Cytotoxicity Assay to monitor cytotoxicity in HepG2 cells - 0 hour (AID 1224882). Further: nearly all actives have a fitted effect of over 35% in size. The method in brief:
as §5

Experiment [13] is described as follows: A CellTox Green Cytotoxicity Assay to monitor cytotoxicity in HepG2 cells - 32 hour (AID 1224883). Further: nearly all actives have a fitted effect of over 50% in size. Further: potency means the concentration at half of the fitted maximal effect. In short, it runs like this:
as §5

A short description of experiment [14]: qHTS RealTime-Glo MT Cell Viability Assay in HepG2 cells - 16 hour (AID 1224885). Further: nearly all actives have a fitted effect of over 50% in size. The method in brief: as §6
Experiment [15] is described as follows: qHTS RealTime-Glo MT Cell Viability Assay in HEK293 cells - 24 hour (AID 1224886). Further: nearly all actives have a fitted effect of over 50% in size. Further: potency means the concentration at half of the fitted maximal effect. The method in brief: as §3
Experiment [16] in a line: qHTS RealTime-Glo MT Cell Viability Assay in HEK293 cells - 8 hour (AID 1224887). In short, it runs like this:
as §4

The nature of experiment [17]: A CellTox Green Cytotoxicity Assay to monitor cytotoxicity in HEK293 cells - 16 hour (AID 1224888). Further: nearly all actives have a fitted effect of over 35% in size. The method in brief:
as §2

Experiment [18] is described as follows: qHTS RealTime-Glo MT Cell Viability Assay in HepG2 cells - 0 hour (AID 1224889). Further: nearly all actives have a fitted effect of over 50% in size. In short, it runs like this:
as §6

Experiment [19] is described as follows: A CellTox Green Cytotoxicity Assay to monitor cytotoxicity in HEK293 cells - 8 hour (AID 1224884). Further: nearly all actives have a fitted effect of over 35% in size. In short, it runs like this: as §2
A short description of experiment [20]: A CellTox Green Cytotoxicity Assay to monitor cytotoxicity in HepG2 cells - 24 hour (AID 1224878). Further: nearly all actives have a fitted effect of over 45% in size. Further: potency means the concentration at half of the fitted maximal effect. In short, it runs like this: as §5

Structures are written as SMILES. Unmarked numbers belong to inactive results. Inconclusive results are not listed. Activity calls are given as the source filed them. The call rests on the fitted dose curve; in most records, active means well fitted curve in the direction sought with a large enough effect in the repeat runs; inconclusive means weak or mixed curves; inactive means no such curve, though single readings can be large; an effect the other way counts as inactive or inconclusive.
On the % scale 0 is the no-effect control and ±100 the full control effect.

With `CCCCCCCCCCC(=O)O`, the Potency result in experiment [1], in experiment [2], in experiment [3], in [4], in experiment [6] and in experiment [7] was “inactive” each time. For the same compound, the Potency entry in experiment [8], in experiment [9], in experiment [10], in experiment [11], in [12] and in experiment [13] was “inactive” throughout. Moreover, the Potency result in experiment [14], in experiment [15], in experiment [16], in experiment [17] and in [18] was “inactive” each time. Moreover, the max response in experiment [5] was 3.53%.
For the compound `O=c1[nH]c2ccc(Cl)cc2o1`, the Potency result in [1], in experiment [2], in [3], in experiment [4], in experiment [6] and in experiment [7] was “inactive” throughout. For the same compound, the Potency entry in experiment [8], in experiment [9], in experiment [10], in [11], in experiment [12] and in [13] was “inactive” each time. Moreover, the Potency result in [19], in [14], in experiment [15], in experiment [16], in [17] and in experiment [18] was “inactive” each time. Also, in [5], the max response is -0.887%.
As for `NNC(=O)CP(=O)(c1ccccc1)c1ccccc1`, the Potency result in experiment [1], in [2], in experiment [3], in experiment [4], in experiment [6] and in [7] was “inactive” in each case. The Potency entry in experiment [8], in experiment [20], in experiment [10], in experiment [11], in experiment [12] and in experiment [13] was “inactive” each time. The Potency result in experiment [19], in experiment [14], in experiment [15], in experiment [16], in experiment [17] and in experiment [18] was “inactive” in each case. Further, the max response in experiment [5] was -3.49%.
For `NCCNCCO`, the Potency result in experiment [1], in experiment [2], in experiment [3], in experiment [4], in [6] and in [7] was “inactive” each time. Moreover, the Potency entry in experiment [8], in [9], in experiment [10], in experiment [12], in experiment [13] and in [14] was “inactive” in each case. The Potency entry in experiment [15], in [16], in experiment [17] and in experiment [18] was “inactive” each time. Moreover, the max response in [5] was 20.2%.
On to `O=C(O)c1cccc(-c2noc(-c3ccccc3F)n2)c1`, for which the Potency result in experiment [1], in experiment [2], in experiment [3], in [4], in experiment [6] and in experiment [7] was “inactive” each time. Further, the Potency entry in experiment [20], in experiment [9], in [10], in experiment [11], in [12] and in [13] was “inactive” in each case. Besides, the Potency result in experiment [19], in experiment [14], in experiment [15], in experiment [16], in experiment [17] and in experiment [18] was “inactive” throughout. The max response in [5] was 2.77%.
Consider `C=C1C[C@@]23CC[C@H]4[C@@](C)(CCC[C@@]4(C)C(=O)O[C@@H]4O[C@H](CO)[C@@H](O)[C@H](O)[C@H]4O)[C@@H]2CC[C@]1(O[C@@H]1O[C@H](CO)[C@@H](O)[C@H](O[C@@H]2O[C@H](CO)[C@@H](O)[C@H](O)[C@H]2O)[C@H]1O[C@@H]1O[C@H](CO)[C@@H](O)[C@H](O)[C@H]1O)C3`, for which the Potency result in experiment [1], in experiment [2], in experiment [3], in experiment [4], in experiment [6] and in [7] was “inactive” in each case. Further, the Potency entry in experiment [8], in experiment [9], in experiment [10], in [11], in experiment [12] and in [13] was “inactive” throughout. Besides, the Potency result in [19], in experiment [14], in experiment [15], in [16], in [17] and in experiment [18] was “inactive” throughout. In addition, in experiment [5], the max response is 3.82%.
Turning to `CC1=C(CC=O)C(C)(C)CCC1`, the Potency entry in [1], in experiment [2], in experiment [3], in [4], in experiment [6] and in experiment [7] was “inactive” each time. In addition, the Potency result in [8], in [20], in experiment [9], in experiment [12], in experiment [13] and in experiment [19] was “inactive” in each case. Further, the Potency result in [14], in experiment [15], in [16], in experiment [17] and in [18] was “inactive” in each case. For the same compound, the max response in [5] was -9.82%.
For the compound `Cc1ccc(OC(=O)c2ccccc2O)cc1`, the Potency entry in experiment [1], in experiment [3], in [4], in experiment [6], in [7] and in [8] was “inactive” each time. Also, the Potency result in experiment [20], in experiment [9], in experiment [10], in experiment [12], in experiment [13] and in experiment [19] was “inactive” in each case. The Potency entry in experiment [14], in [15], in experiment [16], in experiment [17] and in experiment [18] was “inactive” throughout. In [2], the Potency was 49 µM (active). For the same compound, the max response in experiment [5] is -11.7%.
Take `Nc1nc2ccc([N+](=O)[O-])cc2s1`: the Potency entry in [1], in experiment [2], in [3], in experiment [4], in [6] and in experiment [8] was “inactive” each time. Besides, the Potency result in experiment [10], in experiment [11], in experiment [14], in experiment [16], in [17] and in [18] was “inactive” each time. Moreover, the Potency in experiment [7] was 49 µM (active); in [20] it was 43.6 µM (active); in experiment [13], 43.6 µM (active).
In the case of `C/C=C/C=C/C=O`, the Potency entry in experiment [1], in experiment [2], in experiment [3], in [4], in [6] and in experiment [7] was “inactive” in each case. Also, the Potency entry in experiment [20], in [9], in [10], in [11], in experiment [12] and in experiment [13] was “inactive” throughout. Besides, the Potency result in experiment [19], in experiment [14], in [15], in experiment [16], in [17] and in experiment [18] was “inactive” throughout. Also, the max response in experiment [5] was 10.8%.
In the case of `O=C1c2ccccc2C(=O)C1c1nc2ccccc2c(Br)c1O`, the Potency entry in experiment [1], in experiment [2], in experiment [3], in experiment [4], in experiment [6] and in [8] was “inactive” each time. The Potency result in experiment [10], in experiment [11], in experiment [12], in [14], in [15] and in experiment [16] was “inactive” in each case. The Potency entry in [17] and in experiment [18] was “inactive” throughout. Further, in experiment [5], the max response was 21.2%. The Potency in [9] is 4.9 µM (active).
`O=[N+]([O-])c1ccc(O/N=C/c2cc(Br)c(O)c(Br)c2)c([N+](=O)[O-])c1`: the Potency entry in experiment [1], in experiment [2], in experiment [4], in [6], in experiment [7] and in [9] was “inactive” in each case. The Potency result in experiment [10], in experiment [11], in experiment [12], in experiment [13], in experiment [19] and in experiment [14] was “inactive” in each case. Also, the Potency entry in [17] and in experiment [18] was “inactive” throughout. The Potency in [3] is 43.4 µM (active); in experiment [5], 43.4 µM (active); in experiment [15] it was 48.7 µM (active).
For the compound `C=CCc1ccccc1OCC(O)CNC(C)C` (centres undefined), the Potency result in [1], in [2], in [3], in [6], in experiment [7] and in experiment [8] was “inactive” throughout. For the same compound, the Potency result in [20], in [9], in experiment [10], in experiment [11], in experiment [12] and in experiment [13] was “inactive” in each case. For the same compound, the Potency result in [14], in [15], in [16], in experiment [17] and in experiment [18] was “inactive” each time. In [5], the max response was -5.29%.
For the compound `CC(C)Nc1cccnc1N1CCN(C(=O)c2cc3cc(NS(C)(=O)=O)ccc3[nH]2)CC1`, the Potency result in experiment [1], in [2], in [3], in [4], in experiment [6] and in experiment [7] was “inactive” each time. Also, the Potency entry in [20], in experiment [11], in experiment [12], in experiment [13], in [14] and in [15] was “inactive” throughout. In addition, the Potency result in experiment [16] and in experiment [17] was “inactive” throughout. Also, the max response in experiment [5] was -29%. Also, in experiment [10], the Potency was 9.52 µM (active).
